Results on 17 molecules are retold here after PubChem BioAssay (NCATS).

Results filed as inconclusive are left out. Values without a mark were called inactive. Calls of active or inactive are those of the source. Calls follow the shape of the dose curve; as a rule, active = well fitted inhibition curve with a large enough effect; inconclusive = small, poorly fitted or top-dose-only effect; inactive = no such curve, though single readings can be large or run the other way.
Potency is read from the fitted curve at half-maximal effect.

This assay is described as follows: qHTS Screen of the MIPE 4.0 Collection Against Ewings Sarcoma (TC71) (AID 1259253). Also: nearly all actives have a fitted effect of over 40% in size.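 As to viability (% of DMSO): 100% = DMSO-treated cells and 0% = medium-only wells without cells.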 Conditions: TC71 Ewing sarcoma viability, CellTiter-Glo, 48 h; series mostly up to 45.8 µM; viability (% of DMSO): at the top concentration. The method, boiled down:
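Compound titrations go onto adherent log-phase cells 4 h after seeding, incubate 48 h at 37C, then CellTiter-Glo luminescence reports viability relative to DMSO and cell-free controls.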
On the technique in general: In qHTS, concentration-response curves come from the screen itself.
With `CNCC[C@H](Oc1cccc2ccccc12)c1cccs1`, the Potency was 2.64 µM (active).
As for `NC(=O)c1cccc(N)c1`, the “viability (% of DMSO)” value is 132%.
As for `N=C(N)c1ccc(OCCCCCOc2ccc(C(=N)N)cc2)cc1`, the Potency is 8.33 µM (active).
As to `CC(C(=O)O)c1ccc2c(c1)CC(=O)c1ccccc1S2` (configuration not stated), the “viability (% of DMSO)” value was 115%.
Consider `CC(C)OC(=O)OCOP(=O)(CO[C@H](C)Cn1cnc2c(N)ncnc21)OCOC(=O)OC(C)C`, for which the Potency is 18.7 µM (active).
`CC1(C)[C@H](C(=O)O)N2C(=O)C[C@H]2S1(=O)=O`: the “viability (% of DMSO)” value was 134%.
For `CCc1cc(C(N)=S)ccn1`, the Potency was 20.9 µM (active).
In the case of `C[C@@H]1CN(c2c(F)c(N)c3c(=O)c(C(=O)O)cn(C4CC4)c3c2F)C[C@H](C)N1`, the “viability (% of DMSO)” value is 127% [at 23.2 µM].
For the molecule `S=P(N1CC1)(N1CC1)N1CC1`, the Potency is 16.6 µM (active).
Take `COc1nc(N)nc2c1ncn2[C@@H]1O[C@H](CO)[C@@H](O)[C@@H]1O`: the “viability (% of DMSO)” value was 120%.
`CCCCCCNC(=O)n1cc(F)c(=O)[nH]c1=O`: the Potency is 8.33 µM (active).
The same measure, in the same setting: under `CCN1CCCC1CNC(=O)c1cc(S(N)(=O)=O)ccc1OC` (configuration not stated) stands 16.6 µM (active).
With `CC[C@H](C)C(=O)O[C@H]1C[C@@H](C)C=C2C=C[C@H](C)[C@H](CC[C@@H]3C[C@@H](O)CC(=O)O3)[C@H]21`, the Potency was 14.8 µM (active).
For the molecule `COc1ccc(-c2ccc3cc(C(=O)O)ccc3c2)cc1C12CC3CC(CC(C3)C1)C2`, the Potency is 2.96 µM (active).
Turning to `CCOC(=O)c1ccc(C#Cc2ccc3c(c2)C(C)(C)CCS3)nc1`, the “viability (% of DMSO)” value is 123%.
The same measure, in the same setting: for `CC(C)OC(=O)C(C(=O)OC(C)C)=C1SC=CS1` the value was 109%.
Take `CNC1CCCN(c2c(F)cc3c(=O)c(C(=O)O)cn(C4CC4)c3c2OC)C1` (configuration not stated): the Potency is 18.7 µM (active).
